The values below come from PubChem BioAssay (NCI).

This is part of a sample that, as a whole, favours compounds with a hit. Of some 83,000 tested, about 20% had one in any assay.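 Step 1: grow cells in 96-well plates. Step 2: add test compound at a single concentration. Step 3: incubate 48 h. Step 4: record percent growth.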 Unmarked numbers belong to inactive results. Active and inactive are the calls of the source. Rule for the calls: active = growth percent below 10; inactive = the rest.

One experiment has as its system PC-3 prostate. Nature of the experiment: NCI-60 one-dose screen, 48 h (100 = growth as untreated, 0 = no growth, -100 = all killed). As to conditions: 10 µM unless noted.
Take `CC(C)(C)C(CCc1ccc(Cl)cc1)N1CCN(C2CCCCC2)CC1` (stereo not drawn): the growth is 27.7%.
Same read-out and setting: then `COC1=C(OC)C(=O)C(OC)=C(OC)C1=O`, with 95.5%.
The same measure, in the same setting: then `COc1cc2ncn3c(=O)c4c5c(sc4nc3c2cc1OC)CCCC5`, with 87.6%; and `CCn1c(C)nc2cc(C(N)=O)ccc21`, with 101%; and `O=C(CCCCCCSc1nc(-c2ccccc2)cc(-c2ccc(Cl)cc2)n1)NO`, with 39.9%.
The same measure, in the same setting: for `O=C(Nc1cccc(C(F)(F)F)c1)Nc1cccc(C(F)(F)F)c1` the value was 6.31% (active); for `COc1ccc(NC(=O)c2nc(-c3cc(OC)c(OC)c(OC)c3)n(-c3cccc4ccccc34)n2)cc1OC`, 39.8%; for `CCSC1=NC2C(N(CC)C(=O)N2CC)N1/N=C/C=C/c1ccccc1[N+](=O)[O-]` (stereo not drawn), 22.9%.
As to `CC(C)C(=O)Nc1n[nH]c2cc(-c3cccc(NS(=O)(=O)C4CC4)c3)ccc12`, the growth is 64%.
Still for that read-out and setting: for `Cn1c(=O)c2[nH]c(NN)nc2n(C)c1=O` the value was 101%.

The test system of the next experiment is SK-MEL-5 melanoma. Described as above. As to conditions: 10 µM unless noted.
Consider `O=C1Nc2ccccc2/C1=C/c1cn(C(=O)c2c(Cl)cccc2Cl)c2ccccc12`, for which the growth is 63.1%.
For `C=CCn1c(C)nc2cc(Nc3nc(N4CCCC4)nc4ccccc34)ccc21`, the growth is 62.4%.
Still for that read-out and setting: then `COc1ccc2nc(NNC(=O)c3cnccn3)c3cccn3c2c1`, with 0.958% (active); and `CC(=O)OC1CCC2(C)C(=CC3C4CCC(=O)C4(C)CCC32)C1` (stereo not drawn), with 105%; and `Cc1ccc(-n2c(-c3ccccc3)c(-c3ccccc3)c3c(SCC(=O)n4[nH]c(N)cc4=O)ncnc32)cc1`, with 87.3%.
With `C[C@@H]1N=C(c2ccc3ccccc3n2)Nc2nc3ccccn3c2C1=O`, the growth is 94.3%.
`N[C@@H](CCCCNCC(=O)O)C(=O)O`: the growth was 101%.
With `Clc1cccc(Cl)c1C(Nc1nc2ccccc2s1)Nc1nc2ccccc2s1`, the growth is 88.4%.
Same read-out and setting: then `COc1cc(/C=C/C(=O)c2c(C)nc3ccccc3c2C)ccc1OCCCN1CCN(C(=O)c2ccco2)CC1`, with 33.5%.
For the compound `Cc1ccc(Cc2cnc(NC(=O)c3ccc4noc(-c5ccccc5)c4c3)s2)cc1`, the growth is 94.9%.
Take `CC(=O)c1nc(Nc2ccc(C)cc2)sc1C`: the growth was 98.6%.
The same measure, in the same setting: then `Cc1c(C(=O)OC(=NC2CCCCC2)NC2CCCCC2)sc2c1c(=O)nc1c(C#N)n[nH]n12`, with 110%; and `O=C(CCc1nnc(CN(c2ccccc2)c2ccccc2)o1)c1nc2ccccc2[nH]1`, with 99.4%.
The same measure, in the same setting: for `O=C(CC(SCc1ccccc1)c1ccccc1)c1ccccc1` (stereo not drawn) the value was 97.3%; for `COc1ccc(-c2nc3ccc4[nH]ncc4c3c3c2CCCC3)cc1B(O)O`, 73.8%; for `CC(C)(C)OC(=O)Nc1ccc2c(c1)C(NC(=O)Nc1cccc(C#N)c1)CC(C)(C)O2` (stereo not drawn), -5.57% (active).
The same measure, in the same setting: then `O=C(NCCc1ccc(O)c(O)c1)C12CC3CC(CC(C3)C1)C2`, with 96%; and `CC1=NOC(=O)/C1=C\c1ccc(O)cc1`, with 101%.
Take `O=C1/C(=C\c2cccnc2)SC(=S)N1CCc1ccc(O)cc1`: the growth was 90.1%.
On the same count and under the same terms, then `Cn1cc(-c2csc(-c3cccc(F)c3)n2)c2cccnc21`, with -86.1% [100 µM] (active); and `C=CCn1c(C)nc2cc(Nc3nc(Cl)nc4ccccc34)ccc21`, with 91.4%.
On the same count and under the same terms, then `O=C(NC(Cc1nnc2n(Cc3ccccc3)c(=O)c3c4c(sc3n12)CCCC4)c1ccc(Cl)cc1)c1ccccc1` (stereo not drawn), with 81.9%; and `N#Cc1c(-c2cccc(Cl)c2)cc(-c2cccc(Cl)c2)[nH]c1=O`, with 64.9%.
Still for that read-out and setting: for `Clc1cccc(Cl)c1/C=C/c1cc(/C=C/c2c(Cl)cccc2Cl)[nH]n1` the value was 22.9%; for `O=C1c2cccc(NCCN=Cc3cc([N+](=O)[O-])ccc3O)c2C(=O)c2c(NCCN=Cc3cc([N+](=O)[O-])ccc3O)cccc21`, 92.1%.
As to `COC(=O)[C@H](CSC)N(C)C(=O)[C@@H]1CSSC[C@@H](NC(=O)c2nc3ccccc3cc2O)C(=O)NCC(=O)N1C`, the growth was 38%.
Still for that read-out and setting: for `O=C1N=c2cc3c(cc2=C/C1=C/c1sc(=S)n(CCc2ccc(O)cc2)c1O)OCCO3` the value was 83.3%.
The same measure, in the same setting: then `O=C1CC(N2C(=O)/C(=C/C(Cl)=C\c3ccc([N+](=O)[O-])cc3)SC2=S)C(=O)N1c1ccc(O)cc1` (stereo not drawn), with -39.1% (active).
Same read-out and setting: for `CC(C)(C)C(CCc1ccc(Cl)cc1)N1CCN(C2CCCCC2)CC1` (stereo not drawn) the value was 46.4%.
With `COC1=C(OC)C(=O)C(OC)=C(OC)C1=O`, the growth is 105%.
The same measure, in the same setting: for `COc1cc2ncn3c(=O)c4c5c(sc4nc3c2cc1OC)CCCC5` the value was 102%.
Same read-out and setting: for `CCn1c(C)nc2cc(C(N)=O)ccc21` the value was 112%.
Still for that read-out and setting: then `O=C(CCCCCCSc1nc(-c2ccccc2)cc(-c2ccc(Cl)cc2)n1)NO`, with -26.9% (active); and `O=C(Nc1cccc(C(F)(F)F)c1)Nc1cccc(C(F)(F)F)c1`, with -72.5% (active); and `COc1ccc(NC(=O)c2nc(-c3cc(OC)c(OC)c(OC)c3)n(-c3cccc4ccccc34)n2)cc1OC`, with 32.4%.
With `CCSC1=NC2C(N(CC)C(=O)N2CC)N1/N=C/C=C/c1ccccc1[N+](=O)[O-]` (stereo not drawn), the growth is -38.6% (active).
Same read-out and setting: then `CC(C)C(=O)Nc1n[nH]c2cc(-c3cccc(NS(=O)(=O)C4CC4)c3)ccc12`, with 24.5%; and `Cn1c(=O)c2[nH]c(NN)nc2n(C)c1=O`, with 105%.
